# Source: PubChem BioAssay AID1490 (National Center for Advancing Translational Sciences (NCATS), 2009)
# “And” between values parts separate entries of the source, which are not always exact repeats. Identical values can stand only once. Out of some 310,000 compounds screened, about 11,000 (3.5%) were called active. About 4% were inconclusive and are not listed. Calls follow the shape of the dose curve; as a rule, active = well fitted inhibition curve with a large enough effect; inconclusive = small, poorly fitted or top-dose-only effect, or another doubt; inactive = no such curve, though single readings can be large or run the other way. Many of the other results were omitted from the sample, so actives are more common in it than they were.
# Target: 4'-phosphopantetheinyl transferase ffp (Bacillus subtilis) (UniProt Q9F4F7)
# Experiment: qHTS Assay for Inhibitors of Bacillus subtilis Sfp phosphopantetheinyl transferase (PPTase);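 also: the enzyme is Sfp with the accession as filed and its product quenches rhodamine fluorescence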;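 as to largest response in the series, negative = inhibition: 0% = enzyme reaction without inhibitor and -100% = no enzyme wells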
# Conditions: Biochemical Sfp PPTase activity
# How it was run: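 Step 1, compound plus 15 nM Sfp-PPTase, 15 min, room temperature. Step 2, add rhodamine-CoA (5 uM) and BHQ-2-YbbR (12.5 uM). Step 3, read 525/598 nm fluorescence at 0 and 30 min.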
# Potency is read from the fitted curve at half-maximal effect.
SMILES,"largest response in the series, negative = inhibition",Potency
CC(C)c1cc(C(=O)N/N=C/c2ccoc2)c(O)c(C(C)C)c1,13.5% (inactive),–
CCCCN1C(=O)/C(=C2/Sc3ccc(Cl)cc3N2CC)SC1=S,3.35% (inactive),–
CCC(CC)COC(=O)C1=C(C)NC(=O)NC1c1ccc([N+](=O)[O-])cc1 (stereo unspecified),7.14% (inactive),–
CCC(=O)Nc1ccc(-c2ccc(N3CCCCC3)nn2)cc1,14.4% (inactive),–
O=C(Nc1cc(-c2nc3ncccc3o2)ccc1Cl)c1ccco1,0.0878% (inactive),–
Cc1ccc2occ(/C=N/NC(=O)c3ccccc3C)c(=O)c2c1,18.5% (inactive),–
COC(=O)CCCC1=CC2=CC(=O)C(C)(OC(=O)c3cccs3)C(=O)C2=CN1c1ccc(CO)cc1 (stereo unspecified),-1.16% (inactive),–
CCN(CC)CCCNC(=O)c1c(O)c2cc(F)cc3c2n(c1=O)C(C)CC3 (stereo unspecified),2.11% (inactive),–
CCOC(=O)c1cnc(SCC(=O)NCc2ccco2)nc1N,-17.3% (inactive),–
O=C(Nc1cccc(F)c1)NC1CCCCCCC1,8.11% (inactive),–
O=C(O)c1cc2c(cc1NC(=O)c1c(F)cccc1Cl)OCCCO2,14.9% (inactive),–
CCCCCC1CC(COc2ccccc2)OC1=O (stereo unspecified),11.1% (inactive),–
O=C(Nc1ccccc1N1CCOCC1)c1ccc(OCc2cscn2)cc1,-1.59% (inactive),–
Cn1c(=O)c([N+](=O)[O-])c(Oc2ccccc2)c2ccccc21,–,20 µM (active)
CC(N)(C(=O)O)c1ccc(-c2nn[nH]n2)cc1 (stereo unspecified),–,35.5 µM (active)
COC(=O)N/N=C/c1ccc(-c2ccc(Cl)c(Cl)c2)o1,-3.69% (inactive),–
CCn1c(-c2ccoc2C)n[nH]c1=S,11.6% (inactive),–
CCCOc1ccc(Cn2c(O)cc(=O)[nH]c2=O)cc1,–,44.7 µM (active)
C=CCOC(=O)NC(c1ccc(F)c(F)c1)C(C(=O)COC)C(=O)OC (stereo unspecified),-7.09% (inactive) and 12.8% (inactive),–
CCOc1ccc(NC(=S)NC(=O)/C=C/c2ccc(OC)cc2)c([N+](=O)[O-])c1,–,70.8 µM (active)
CC1(c2ccccc2Cl)NC(=O)N(CC(=O)NC(=O)NCc2ccco2)C1=O (stereo unspecified),–,79.4 µM (active)
O=C(Nc1ccccc1)c1ccco1,19.8% (inactive),–
COc1ccc(/C=C(/NC(=O)c2ccco2)C(=O)Nc2ccc(C(C)=O)cc2)cc1,0.26% (inactive),–

SMILES,"largest response in the series, negative = inhibition",Potency
CC(=O)OC1C([N+]2(C)CCCCC2)C[C@H]2C3CC[C@H]4C[C@H](OC(C)=O)C([N+]5(C)CCCCC5)CC4(C)C3CCC12C (stereo partly specified),11.5% (inactive),–
COC(=O)C1=C(C)NC(=O)NC1/C=C/c1ccccc1 (stereo unspecified),6.06% (inactive),–
CNc1nc(-c2ccccc2)cc(-c2ccccc2)n1,-1.57% (inactive),–
Cc1nc2ccccc2n1CC(O)c1ccccc1 (stereo unspecified),2.21% (inactive),–
O=C(NCc1ccc2c(c1)OCO2)C(=O)NCC1OCCN1S(=O)(=O)c1ccc(F)cc1 (stereo unspecified),4.15% (inactive),–
CCOC(=O)N1CCC(N2Cc3cccc(C(=O)Nc4ccc(S(=O)(=O)N(CC)CC)cc4)c3C2=O)CC1,-1.4% (inactive),–
Oc1oc(-c2ccccc2Br)nc1/C=N/c1ccccn1,-0.12% (inactive),–
C=CCn1c(SCc2csc(C)n2)nc2scc(-c3ccc(C)o3)c2c1=O,–,11.2 µM (active)
COCCNC(=O)c1ccc2c(c1)ncn2-c1ccc(C)c(Cl)c1,6.27% (inactive),–
COc1cc(Cl)ccc1OCc1cc(C(=O)N(C)CCc2c(C)n[nH]c2C)no1,11.4% (inactive),–
Cc1ccc(C(=O)Nc2sc(Cc3ccc4c(c3)OCO4)c(C)c2C(N)=O)cc1,-3.41% (inactive),–
CCc1ccccc1NC(=O)c1ccc2c(c1)CCN2S(C)(=O)=O,10.6% (inactive),–
O=[N+]([O-])c1cc(Cl)cc(/C=N/NC(=S)Nc2cc(S(=O)(=O)N3CCOCC3)ccc2Cl)c1O,–,56.2 µM (active)
COc1cc2c(cc1OC)CC(=O)N(CCCN(C)C[C@H]1Cc3cc(OC)c(OC)cc31)CC2,9.18% (inactive),–
Cc1cccc(-c2nc3ccc(C(=O)NCCN4CCN(C)CC4)cc3nc2-c2cccc(C)c2)c1,–,50.1 µM (active)
COc1ccc(N2CCN(S(=O)(=O)CCNC(=O)C34CC5CC(CC(C5)C3)C4)CC2)cc1,2.52% (inactive),–
CC(C)(C)c1nnc(NC(=O)C2c3ccccc3Oc3ccccc32)s1,–,2.82 µM (active)
CC(C)(C)c1ccc(CN2C(=O)c3ccccc3S2(=O)=O)cc1,-8.95% (inactive),–
O=C1CC(N2CCN(c3ccc(F)cc3)CC2)C(=O)N1c1ccccc1 (stereo unspecified),0.505% (inactive),–
C/C=C/C(=O)Nc1nnc(C(C)C)s1,-3.92% (inactive),–
O=C(Nc1ccnn1C1CCN(Cc2cccc(OCCO)c2)CC1)C1CCCC1,-0.971% (inactive),–
CCc1ccnc(NC(=O)Nc2ccc(OCc3ccccc3)cc2)c1,-0.979% (inactive),–
CS(=O)(=O)N(Cc1ccc(Cl)cc1)c1ccc(C(=O)NCCSCc2ccco2)cc1,22.6% (inactive),–

SMILES,"largest response in the series, negative = inhibition",Potency
CN(CC(=O)NCc1ccncc1)S(=O)(=O)c1ccc(Br)cc1,13.4% (inactive),–
Cc1c(Cl)c([N+](=O)[O-])nn1CC(=O)NCCCN1CCOCC1,1.31% (inactive),–
Cc1nc2sc(C(c3ccco3)N3CCOCC3)c(O)n2n1 (stereo unspecified),-2.77% (inactive),–
Cc1ccc(NC(=O)CCC(=O)c2ccc(Br)cc2)cc1,11.8% (inactive),–
COc1cc2c(cc1OC)[C@@H](Cc1cc(OC)c(OC)c(OC)c1)[N+](C)(CCCOC(=O)CC/C=C/CCC(=O)OCCC[N+]1(C)CCc3cc(OC)c(OC)cc3[C@H]1Cc1cc(OC)c(OC)c(OC)c1)CC2 (stereo partly specified),-3.12% (inactive),–
COc1ccc2cc1Oc1ccc(cc1)C[C@H]1c3cc(c(OC)cc3CCN1C)Oc1c(O)c(OC)cc3c1[C@H](C2)N(C)CC3,1.93% (inactive),–
CCOC(=O)c1c(-c2ccc(-c3ccccc3)cc2)csc1NC(=O)CCC(=O)O,-8.3% (inactive),–
COC(=O)C1=C(C)N(C)C(=O)NC1c1ccc([N+](=O)[O-])o1 (stereo unspecified),23.4% (inactive),–
COc1cc(C(=O)NCc2ccncc2)cc(Br)c1OCc1ccccc1,4.37% (inactive),–
O=C(CSc1nnc(-c2cccs2)n1Cc1ccco1)c1ccc2c(c1)OCO2,–,56.2 µM (active)
CCCCCCC(=O)N(O)C1CC(=O)N(c2ccccc2)C1=O (stereo unspecified),–,7.08 µM (active)
CCOc1ccc(C(C(=O)NC2CCCC2)N(C(=O)c2snc(C(N)=O)c2N)C2CCCC2)cc1 (stereo unspecified),16.6% (inactive),–
Cc1ccc2sc(N(CCN(C)C)C(=O)/C=C/c3cccs3)nc2c1C,4.98% (inactive),–
Cc1ccc(-n2c(C)nnc2SCC(=O)NC2CC2)cc1,4.57% (inactive),–
COC(=O)C(CC(C)C)NS(=O)(=O)c1cc(Br)ccc1Br (stereo unspecified),6.49% (inactive),–
Cc1ccc(C(=O)CSc2ccccc2C(=O)O)cc1,13.7% (inactive),–
CCN(CC)c1ccc(/C=N/Nc2nc(C)cc(C)n2)c(O)c1,-14.7% (inactive),–
COc1ccc(C(=O)NCc2nnc(SCC(=O)NC3=NCCS3)n2C)cc1,-3.34% (inactive),–
N#CC1=C(N)Oc2n[nH]c(CSc3ccccc3)c2C12C(=O)Nc1ccccc12 (stereo unspecified),17.6% (inactive),–
Cc1ccc(C(C)(C)C)c(OCCCCN2CCCC2)c1,-28.7% (inactive),–
Cc1ccc(NC(=O)c2cc(-c3ccccc3O)n[nH]2)cc1C,13.9% (inactive),–
CCCC(=O)N(CCN1CCOCC1)c1nc2ccc(OCC)cc2s1,4.61% (inactive),–
CCOc1ccc2nc(C(=O)N3CCCC(C)C3)sc2c1 (stereo unspecified),–,25.1 µM (active)

SMILES,"largest response in the series, negative = inhibition",Potency
COC(=O)C1=C(C)NC2=C(C(=O)c3ccccc32)C1c1ccc(-c2ccc(C(=O)O)cc2)o1 (stereo unspecified),–,14.1 µM (active)
COCCNC(=S)N(CCc1c(C)[nH]c2ccc(C)cc12)Cc1cccnc1,5.81% (inactive),–
Cc1cc(C(F)F)nn1CC(=O)NC1CCCCCC1,15.4% (inactive),–
CCN1CCN(C(=O)C2CCN(S(=O)(=O)c3cc(Cl)ccc3Cl)CC2)CC1,7.6% (inactive),–
C=C1CCN(C(CC(C)C)C(=O)NCc2cc(OC)c(OC)c(OC)c2)S(=O)(=O)c2ccccc21 (stereo unspecified),-15.6% (inactive),–
COc1ccc(-c2oc3ncnc(NCCCO)c3c2-c2ccc(OC)cc2)cc1,-12.6% (inactive),–
CC1C(=O)Nc2ccccc2N1C(=O)c1c(F)cccc1F (stereo unspecified),14.4% (inactive),–
CN1C(=O)CN2CCc3ccccc3C2c2cc(Cl)ccc21 (stereo unspecified),11% (inactive),–
COc1ccc(CNC(=O)CN(C(=O)c2csnn2)c2cnc3ccccc3c2)cc1,15.4% (inactive),–
Cc1cc2[nH]ncc2cc1NC(=S)NC(=O)c1ccccc1,1.08% (inactive),–
CC(=O)N(CCCN(C)C)c1nc2ccc(C)cc2s1,15.8% (inactive),–
C=CCc1cccc(/C=N/NC(=O)COc2ccc(-n3cnnn3)cc2)c1O,15.1% (inactive),–
COc1ccc(CN2CCN(C(=O)CCC(=O)Nc3nnc(C(C)C)s3)CC2)cc1F,17.5% (inactive),–
O=C1CSC(=S)N1/N=C/c1ccc(O)c([N+](=O)[O-])c1,–,39.8 µM (active)
CC(=O)N1CSCC1C(=O)O (stereo unspecified),–,20 µM (active)
COc1ccccc1C(=O)NNC(=O)CCN1C(=O)/C(=C\c2ccccc2)SC1=S,-10.5% (inactive),–
CSc1nnc(SCc2nc3sc(C(=O)O)c(C)c3c(=O)[nH]2)s1,–,12.6 µM (active)
CCN(CC)CCCNC(=O)COc1ccc2oc3c(c2c1)CCCC3,3.63% (inactive),–
Cc1ccn(C(CC(=O)c2ccc(Br)cc2)C(=O)O)n1 (stereo unspecified),–,22.4 µM (active)
O=S(=O)(c1cccc(Cn2nnc(-c3ccc(F)cc3)n2)c1)N1CCOCC1,3.33% (inactive),–
Cc1c(C(=O)NC(C)C2CC3CCC2C3)cccc1[N+](=O)[O-] (stereo unspecified),6.2% (inactive),–
S=c1[nH]nc(-c2cc(-c3ccccc3)n[nH]2)n1/N=C/c1c2ccccc2cc2ccccc12,–,50.1 µM (active)
